Experimental data: PubChem BioAssay AID1159580 (chemical genetic matrix, 2015)
“And” between values parts separate entries of the source, which are not always exact repeats. Equal values may be shown once. Among all 5,500 compounds or so, about 2,000 (36%) were called active. Another 18% or so got no clear call; they are omitted. Cut-off read from the data, not from the text of the source: active = normalized growth mostly below about 0.91 (no sharp cut-off); inconclusive = no clear call, values can overlap the other calls; inactive = mostly above about 0.92. This is one part of the list.

Experiment: chemical genetic growth profiling, strain panel (AID 1159580);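 note: tested at 20 µM; growth read once vehicle control cultures reached saturation at 30 °C; 1 = growth at the plate median or of vehicle wells; lower values mean less growth of the strain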
Conditions: S. cerevisiae deletion strains, growth OD

Measured: normalized growth

COC(=O)COc1cc(Cl)c(Cl)cc1Cl
0.853 (inactive) and 0.874 (active): locus YJL095W, strain BCK1, stronger effect = lower value
inactive: locus YAL013W, strain DEP1, stronger effect = lower value 0.982 | locus YAL021C, strain ccr4, stronger effect = lower value 0.993 | locus YAL026C, strain drs2, stronger effect = lower value 0.996 | locus YAL030W, strain snc1, stronger effect = lower value 0.998 | locus YBL061C, strain skt5, stronger effect = lower value 0.989 | locus YBR009C, strain hhf1, stronger effect = lower value 0.989 | locus YBR021W, strain FUR4, stronger effect = lower value 0.98 | locus YBR023C, strain chs3, stronger effect = lower value 0.99 | locus YBR171W, strain sec66, stronger effect = lower value 1.01 | locus YBR229C, strain ROT2, stronger effect = lower value 0.981 | locus YBR231C, strain swc5, stronger effect = lower value 0.99 | locus YBR279W, strain paf1, stronger effect = lower value 1 | locus YCL011C, strain gbp2, stronger effect = lower value 0.99 | locus YCL016C, strain dcc1, stronger effect = lower value 1.01 | locus YCL029C, strain bik1, stronger effect = lower value 0.957 | locus YCL061C, strain MRC1, stronger effect = lower value 0.985 | locus YCL069W, strain vba3, stronger effect = lower value 0.986 | locus YCR088W, strain abp1, stronger effect = lower value 0.985 | locus YDL005C, strain med2, stronger effect = lower value 1.01 | locus YDL035C, strain GPR1, stronger effect = lower value 1.01 | locus YDL040C, strain nat1, stronger effect = lower value 0.996 | locus YDL074C, strain BRE1, stronger effect = lower value 0.943 | locus YDL101C, strain DUN1, stronger effect = lower value 0.977 | locus YDL134C, strain PPH21, stronger effect = lower value 0.978 | locus YDL185W, strain tfp1, stronger effect = lower value 0.992 | locus YDL192W, strain arf1, stronger effect = lower value 0.989 | locus YDR001C, strain nth1, stronger effect = lower value 0.988 | locus YDR069C, strain doa4, stronger effect = lower value 1.02 | locus YDR101C, strain arx1, stronger effect = lower value 0.954 | locus YDR150W, strain NUM1, stronger effect = lower value 0.976 | locus YDR159W, strain sac3, stronger effect = lower value 0.973 | locus YDR162C, strain NBP2, stronger effect = lower value 0.965 | locus YDR195W, strain ref2 1.02 | locus YDR297W, strain sur2, stronger effect = lower value 1.02 | locus YDR318W, strain mcm21, stronger effect = lower value 0.955 | locus YDR334W, strain swr1, stronger effect = lower value 1 | locus YDR335W, strain msn5, stronger effect = lower value 1.01 | locus YDR388W, stronger effect = lower value 0.974 | locus YDR392W, strain spt3, stronger effect = lower value 0.963 | locus YDR502C, strain sam2, stronger effect = lower value 0.969 | locus YEL003W, strain gim4, stronger effect = lower value 1.01 | locus YEL037C, strain rad23, stronger effect = lower value 0.997 | locus YEL061C, strain CIN8 (second series), stronger effect = lower value 0.993 | locus YEL061C, strain CIN8, stronger effect = lower value 0.98 | locus YER015W, strain faa2, stronger effect = lower value 0.998 | locus YER016W, strain bim1, stronger effect = lower value 0.999 | locus YER110C, stronger effect = lower value 0.954 | locus YER111C, strain swi4, stronger effect = lower value 0.997 | locus YER155C, strain BEM2 (second series), stronger effect = lower value 1.01 | locus YER155C, strain BEM2, stronger effect = lower value 0.983 | locus YER167W, strain BCK2, stronger effect = lower value 0.975 | locus YFR010W, strain ubp6, stronger effect = lower value 1.01 | locus YGL078C, strain dbp3, stronger effect = lower value 0.96 | locus YGL086W, strain mad1, stronger effect = lower value 0.976 | locus YGL167C, strain pmr1, stronger effect = lower value 0.997 | locus YGL173C, strain kem1, stronger effect = lower value 0.998 | locus YGL227W, strain vid30, stronger effect = lower value 0.979 | locus YGL240W, strain doc1, stronger effect = lower value 0.995 | locus YGL248W, strain PDE1, stronger effect = lower value 0.987 | locus YGL253W, strain hxk2, stronger effect = lower value 1.01 | locus YGR078C, strain PAC10, stronger effect = lower value 0.968 | locus YGR135W, strain pre9, stronger effect = lower value 0.971 | locus YGR229C, strain SMI1, stronger effect = lower value 0.942 | locus YGR252W, strain gcn5, stronger effect = lower value 1 | locus YHR013C, strain ard1, stronger effect = lower value 1.13 | locus YHR027C, strain rpn1, stronger effect = lower value 1.03 | locus YHR030C, strain SLT2, stronger effect = lower value 0.967 and 0.86 | locus YHR079C, strain IRE1 (second series), stronger effect = lower value 0.953 | locus YHR079C, strain IRE1, stronger effect = lower value 0.884 | locus YHR094C, strain hxt1, stronger effect = lower value 0.964 | locus YHR129C, strain ARP1, stronger effect = lower value 0.976 | locus YHR142W, strain chs7, stronger effect = lower value 0.988 | locus YHR200W, strain rpn10, stronger effect = lower value 0.982 | locus YIL066C, strain RNR3, stronger effect = lower value 0.948 | locus YIL073C, strain SPO22, stronger effect = lower value 1.04 | locus YIL125W, strain kgd1, stronger effect = lower value 0.957 | locus YIR030C, strain dcg1, stronger effect = lower value 0.953 | locus YJL092W, strain hpr5, stronger effect = lower value 0.989 | locus YJL095W, strain BCK1 (second series), stronger effect = lower value 0.991 | locus YJL115W, strain asf1, stronger effect = lower value 1.01 | locus YJL129C, strain trk1, stronger effect = lower value 0.971 | locus YJL134W, strain LCB3, stronger effect = lower value 0.974 | locus YJL154C, strain vps35, stronger effect = lower value 0.99 | locus YJL164C, strain tpk1, stronger effect = lower value 0.997 | locus YJL166W, strain qcr8, stronger effect = lower value 0.995 | locus YJL168C, strain set2, stronger effect = lower value 0.976 | locus YJL187C, strain SWE1 (second series), stronger effect = lower value 0.983 | locus YJL187C, strain SWE1, stronger effect = lower value 1 | locus YJR043C, strain POL32, stronger effect = lower value 0.942 | locus YJR066W, strain TOR1, stronger effect = lower value 0.842
active: locus YDR137W, strain rgp1, stronger effect = lower value 0.839
